In PubChem BioAssay (NCATS):
Several values for one entry are separate records, joined by “and”; a condition that tells them apart may be missing. Equal entries are not always repeated.

Assay: qHTS profiling for inhibitors of Plasmodium falciparum (DD2) proliferation (AID 743323)
Settings: lower = more inhibition; at 28.7 µM (top of the series) unless noted
Excerpt: Plasmodium falciparum is a virulent malarial parasite that kills 1-2 million people worldwide each year. Transmitted by mosquitoes, the sporozoite form of the parasite enters the blood stream to infect hepatocytes, where they become merozoites that infect red blood cells (erythrocytes). Within erythrocytes, merozoites begin a […] cycle of growth and division, after which the parasite is released to infect new red blood cells. Gametocytes, which form within erythrocytes as well, circulate in the bloodstream and are ingested by the mosquito, thereby completing the life cycle. To profile malarial isolates for differential chemical responses and to identify inhibitors of malarial growth, an assay that measures P. falciparum growth and replication within erythrocytes was employed. This assay uses a DNA binding fluorescent dye (SYBR Green) to detect parasite DNA following cell lysis. Because mature erythrocytes lack DNA, only Plasmodium-derived DNA is detected.
The SYBR Green viability assay was adapted from a method described previously (Plouffe et al., 2008). For screening 3 ul culture medium was dispensed into 1536 well black clear bottom plates (Aurora Biotechnologies) using a Multidrop Combi (Thermo Fisher Scientific Inc.), 23 nL compounds in DMSO were added by a pin tool (Kalypsys), and 5 ul of erythrocytes infected with P. falciparum (0.3% parasitemia, 2.5% hematocrit final concentration) were added. The plates were incubated at 37 C in a humidified incubator in 5% CO2 for 72 h, and 2 ul lysis buffer (20 mM Tris HCl, 10 mM EDTA, 0.16% saponin, […]% triton X, 10X SYBR Green I supplied as 10,000X […] by Invitrogen) was added to each well. The plates were mixed for 25 sec with gentle shaking and incubated overnight at room temperature in the dark. The following morning, fluorescence intensity at 485(14) nm excitation and 535(25) nm emission wavelengths was measured on an EnVision (Perkin Elmer) plate reader. Plate reads were normalized relative to the control inhibitor (0.29 uM artemisinin) and vehicle (DMSO) wells present on each plate and then corrected by an algorithm using vehicle-only control plates at the beginning and end of the compound plate stack.

Row | Compound | activity, percent of control
1 | CCC(C)(C)C(=O)O[C@H]1C[C@@H](C)C=C2C=C[C@H](C)[C@H](CC[C@@H]3C[C@@H](O)CC(=O)O3)[C@H]21 | 96.4% [at 9.63 µM]
2 | O=C(C1CC1)N1CC[C@@H](Cn2c(-c3ccc(-c4ccc5occc5c4)cc3)nc3cnccc32)C1 | 74.7%
3 | COc1c(Cl)cc2c([nH]c3cnccc32)c1NC(=O)c1cccnc1C | 108%
4 | Cc1cc(Nc2nc(N[C@@H](C)c3ncc(F)cn3)ncc2Cl)n[nH]1 | 100%
5 | COc1ccc(-c2ccc3c(N4CCOCC4)nc(N4C[C@@H](C)O[C@@H](C)C4)nc3n2)cc1CO | 25.3%
6 | COc1cc(Oc2ccnc3cc(OC)c(OC)cc23)ccc1NC(=O)NC(C)c1nccs1 (stereo not given) | 56.8%
7 | COc1cc(F)c(F)c(Nc2ccc(I)cc2F)c1NS(=O)(=O)C1(C[C@H](O)CO)CC1 | 78.6%
8 | CCc1cncnc1N1CCN(Cc2nc3ccc(C(F)(F)F)cc3[nH]2)CC1 | 20.3%
9 | NC(=O)c1ccc(I)c([N+](=O)[O-])c1 | 92.6%
10 | CNCc1ccc(-c2[nH]c3cc(F)cc4c3c2CCNC4=O)cc1 | 77.5%
11 | O=C(O)CCc1ccc(NCc2cccc(Oc3ccccc3)c2)cc1 | 102%
12 | CCN(CC)CCCC(C)Nc1nc(C)cc(Nc2ccc3nc(C)cc(N)c3c2)n1 (stereo not given) | 17.1%
13 | O=c1[nH]c(-c2ccc(C(F)(F)F)cc2)nc2c1CSCC2 | 103%
14 | CNC(=O)c1ccc(C)c(-n2c(C)cc(OCc3ccc(F)cc3F)c(Br)c2=O)c1 | 80.8%
15 | CCN(c1ccccc1)c1cc(NC)[n+](C)c(C)n1 | 73.7%
16 | C[C@H](NC(=O)Cc1cc(F)cc(F)c1)C(=O)N[C@@H]1C(=O)N(C)c2ccccc2-c2ccccc21 | 7.48%
17 | CS(=O)(=O)c1ccc(C(=O)Nc2ccc(Cl)c(-c3ccccn3)c2)c(Cl)c1 | 101%
18 | Cc1cnc(Nc2ccc(OCCN3CCCC3)cc2)nc1Nc1cccc(S(=O)(=O)NC(C)(C)C)c1 | 52.4%
19 | CC(c1cc2ccccc2s1)N(O)C(N)=O (stereo not given) | 101% [at 57.5 µM]
20 | Cc1ccnc(NS(=O)(=O)c2ccc(NC(=O)Nc3ccc(S(=O)(=O)Nc4nccc(C)n4)cc3)cc2)n1 | 27.4%

Row | Compound | activity, percent of control
21 | CC1(C)CNc2cc(NC(=O)c3cccnc3NCc3ccncc3)ccc21 | 68.6%
22 | CS(=O)(=O)Oc1ccc2c(NC(N)=O)c(C(=O)c3ccc(Cl)cc3Cl)oc2c1 | 83.2%
23 | CCN(CC)CCCC(C)Nc1ccnc2cc(Cl)ccc12 (stereo not given) | 2.54%
24 | COc1cc2nccc(Oc3ccc(NC(=O)NC4CC4)c(Cl)c3)c2cc1C(N)=O | 67.5%
25 | CN([C@@H](Cc1ccc(OS(=O)(=O)c2cccc3cnccc23)cc1)C(=O)N1CCN(c2ccccc2)CC1)S(=O)(=O)c1cccc2cnccc12 | 0.806% and 0.455%
26 | Cc1[nH]c(=O)c(C#N)cc1-c1ccc2nccn2c1 | 98.1%
27 | CCCS(=O)(=O)Nc1ccc(F)c(C(=O)c2c[nH]c3ncc(Cl)cc23)c1F | 83.1%
28 | CCCCCCCc1ccc(CCc2cccc(O)c2C(=O)O)cc1 | 88.3%
29 | CC1(C)SCCN(S(=O)(=O)c2ccc(OCC#CCO)cc2)[C@@H]1C(=O)NO | 104%
30 | Clc1ccc(Nc2nnc(Cc3ccncc3)c3ccccc23)cc1 | 2.71%
31 | NC(=O)c1ccc(-c2nc(-c3ccc4c(c3)OCO4)c(-c3ccccn3)[nH]2)cc1 | 88.1%
32 | NC(=O)c1ccc(-c2nc(-c3ccc4c(c3)OCCO4)c(-c3ccccn3)[nH]2)cc1 | 4.9%
33 | Cc1csc(NC(=O)c2sc3nc4c(c(C(F)(F)F)c3c2N)CCC4)n1 | 101%
34 | CCCc1nc2c(C)cc(-c3nc4ccccc4n3C)cc2n1Cc1ccc(-c2ccccc2C(=O)O)cc1 | 94%
35 | Cc1c(CCOc2ccc(C(=O)O)cc2)c2cc(Cl)ccc2n1C(c1ccccc1)c1ccccc1 | 81.3%
36 | COc1cccc2cc(-c3nc(C4CCC(C(=O)O)CC4)n4ncnc(N)c34)[nH]c12 (stereo not given) | 53.2%
37 | O=C(NOC[C@H](O)CO)c1ccc(F)c(F)c1Nc1ccc(I)cc1F | 98.3%
38 | COc1ccc(COc2cc3oc(=O)c4cc(C(C)O)ccc4c3cc2OC)cc1 (stereo not given) | 22%
39 | C[C@]1(c2nc3c(C(N)=O)cccc3[nH]2)CCCN1 | 87.4%
40 | O=C(O)c1ccc(-c2c[nH]c3ccc(-c4ccccc4)cc23)cc1C1CCCC1 | 0.0014%
